High-throughput results: PubChem, Milwaukee Institute for Drug Discovery
A selection: hits, their analogues and other compounds. The true share with any hit is near 7.6%.
NS3h inh CB = blocks HCV NS3 helicase binding to DNA. NS3h Cy5-dT15 DNA binding, fluorescence polarization. inhibition, % at 100 µM. actives 1.6% (n = 16,000);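 active = inhibition above the average over every tested compound plus 3 SD, cut at about 40% in these data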
Cy5 interf NS3h = enhances or quenches Cy5 fluorescence in NS3h assay; fluorescence interference ratio at 100 µM; Cy5-dT15 DNA with NS3h, fluorescence interference; actives lie on both sides; signal over control mean, under 1 quenches; actives 6% (n = 16,000);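 active = compound fluorescence over control fluorescence at most 0.8, a quencher, or at least a set upper limit, an enhancer; inactive = ratio between 0.8 and the set upper limit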
NS3h confirm = confirmation of hepatitis C virus NS3 helicase inhibitors | shares compounds with NS3h inh CB | NS3h binding to Cy5-dT15 DNA, fluorescence polarization | inhibition, % at 100 µM | actives 20% (n = 240);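 active = percent inhibition of 50% or more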
SSB FP counter = disrupts E. coli SSB binding to DNA in counter-screen | shares compounds with NS3h inh CB | E. coli SSB binding Cy5-dT15, fluorescence polarization | inhibition, % at 100 µM | actives 40% (n = 240) | AID 720486;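 active = inhibition of at least 50%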;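 also: displacers lower Cy5 polarization so higher inhibition means more SSB displaced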
Target sequence (P0AGE0 whole entry, looked up): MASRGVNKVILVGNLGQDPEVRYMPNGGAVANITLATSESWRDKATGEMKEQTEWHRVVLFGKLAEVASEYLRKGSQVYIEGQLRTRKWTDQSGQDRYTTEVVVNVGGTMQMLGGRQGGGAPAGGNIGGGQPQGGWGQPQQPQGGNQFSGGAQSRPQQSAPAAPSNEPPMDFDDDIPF
Cy5 SSB interf = counter-screen for HCV NS3 helicase inhibitors: fluorescence interference | fluorescence interference ratio at 100 µM | actives 8% (n = 240) | shares compounds with NS3h inh CB | Cy5-dT15/E. coli SSB fluorescence interference; actives lie on both sides;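 active = fluorescence interference ratio at or above 1.2, signal boosting, or at or below 0.8, signal quenching; inactive = ratio between 0.8 and 1.2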;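 also: ratio of compound well signal to mean negative control signal so 1 means no effect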
Cy5 fluor confirm = Cy5 fluorescence interference, confirmation counter-screen. shares compounds with NS3h inh CB. Cy5-dT15 DNA/NS3h fluorescence interference counterscreen. fluorescence interference ratio at 100 µM, hits read low. actives 44% (n = 240). AID 720489;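 active = fluorescence interference ratio at or below 0.8 quencher or at or above a set limitenhancer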;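 also: ratio of compound fluorescence to mean of negative controls so 1 means no interference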
* hit, by the source's call.

SMILES | NS3h inh CB | Cy5 interf NS3h | others
Cc1ccc(CSCCNC(=O)CN(c2cccc([N+](=O)[O-])c2)S(=O)(=O)c2ccccc2)cc1 | 20 | 1.1
Cc1ccc(CSc2nnc(-c3cccc(F)c3)n2-c2ccccc2)cc1 | 4 | 0.88
O=c1c2c(nc3cc(-c4cccs4)[nH]n13)CCS2 | 60* | 1.1 | NS3h confirm=-2;SSB FP counter=25;Cy5 SSB interf=1;Cy5 fluor confirm=0.81
C/C(=N/N=C1\NC(=O)C(CC(=O)Nc2ccccc2C)S1)c1ccc(F)cc1 (configuration not stated) | 2 | 1
CC1(C)CC2CC(C)(CN2S(=O)(=O)c2ccc(C(=O)Nc3ccccc3N3CCOCC3)cc2)C1 (configuration not stated) | 12 | 1.1
CC1(C)CC(=O)C(CCC#N)(CCC#N)C(=O)C1 | 2 | 0.95
Cc1ccsc1/C=C1\SC(=S)N(C2CCS(=O)(=O)C2)C1=O (configuration not stated) | 68* | 1.3* | NS3h confirm=4;SSB FP counter=17;Cy5 SSB interf=0.91;Cy5 fluor confirm=0.72*
Cc1ccc(C(=O)O)cc1-n1c(C)ccc1C | 82* | 1.4* | NS3h confirm=89*;SSB FP counter=89*;Cy5 SSB interf=1;Cy5 fluor confirm=0.81
O=C1N=c2ccc(Br)cc2=C1c1sc(=S)n(C(Cc2ccccc2)C(=O)O)c1O (configuration not stated) | 76* | 0.76* | NS3h confirm=31;SSB FP counter=66*;Cy5 SSB interf=0.75*;Cy5 fluor confirm=0.84
O=C1NC(=S)N/C1=C/c1ccc(OCc2ccccc2)c(Br)c1 | -4 | 0.98
COc1ccc(-c2nnc(Nc3ccc(O)cc3)c3ccccc23)cc1 | 11 | 0.86
COc1cc(C=O)c(Br)cc1OCc1ccc(F)cc1 | 7 | 0.95
O=C(Cc1cccc2c(S(=O)O)cccc12)NC(c1ccccc1)c1ccccc1 | 8 | 1
O=C1NC(=Nc2ccc(O)cc2)S/C1=C\c1ccccc1 | 46* | 1.2 | NS3h confirm=12;SSB FP counter=11;Cy5 SSB interf=0.94;Cy5 fluor confirm=0.98
COc1ccc(NC(=O)CSc2ccccn2)cc1 | -14 | 1
CCCCOc1cccc(C(=O)Nc2ccc(N(CC)CC)cc2)c1 | 1 | 1.1
COc1cc(C=Nc2ccc(S(N)(=O)=O)cc2)ccc1O | 5 | 1.1
Cc1ccccc1C(=O)Nc1cccc(Oc2ccc3c(c2)C(=O)N(c2ccccc2)C3=O)c1 | 14 | 0.98
CC1(C)CC(=O)C=C(Nc2ccc(NC3=CC(=O)CC(C)(C)C3)cc2)C1 | 44* | 1.2 | NS3h confirm=-1;SSB FP counter=8;Cy5 SSB interf=1;Cy5 fluor confirm=0.8*
CCOc1ccc(NC(=O)c2ccc(C)c([N+](=O)[O-])c2)cc1 | 5 | 1
Cc1ccc(N2C(=O)NC(=O)/C(=C\c3ccc(-c4ccc(C)c([N+](=O)[O-])c4)o3)C2=O)cc1 | 61* | 1.1 | NS3h confirm=2;SSB FP counter=24;Cy5 SSB interf=0.96;Cy5 fluor confirm=0.89
CCOC(=O)c1ccccc1NC(=O)CN(c1ccc(C)cc1)S(=O)(=O)c1ccc(OCC)cc1 | 6 | 1.1
O=C1C(=Cc2ccccc2F)C(=O)c2ccccc21 | 61* | 0.99 | NS3h confirm=37;SSB FP counter=10;Cy5 SSB interf=0.96;Cy5 fluor confirm=0.74*
c1ccc(-c2n[nH]c(C3COc4ccccc4O3)c2-c2nc3ccccc3[nH]2)cc1 (configuration not stated) | 11 | 0.96
O=C(CC1(O)C(=O)Nc2ccccc21)c1cccc2ccccc12 (configuration not stated) | 7 | 1.1
SMILES | NS3h inh CB | Cy5 interf NS3h | others
O=C(O)CCCCCN1C(=O)C(=O)C(=C(O)c2ccccc2)C1c1ccc(Cl)cc1 (configuration not stated) | 0 | 0.93
Cc1ccc(S(=O)(=O)N=C(Nc2ccc([N+](=O)[O-])cc2)c2ccccc2)cc1 | 9 | 0.95
O=C(CC1SC(=O)NC1=O)Nc1ccc(C(=O)O)cc1 (configuration not stated) | 18 | 1.1
Cc1cccc(/C=N\N2CCN(Cc3ccccc3Cl)CC2)c1 | 12 | 0.92
COc1cc(NC(=O)c2cnn3c2NC(c2ccco2)CC3C(F)(F)F)c(OC)cc1Cl (configuration not stated) | 4 | 0.9
COC(=O)C1=C(C)NC2=C(C(=O)c3ccccc32)C1c1ccc(F)cc1 (configuration not stated) | 10 | 0.89
Cc1cc(C)cc(N2C(=O)NC(=O)/C(=C\c3cc(Br)c(O)c([N+](=O)[O-])c3)C2=O)c1 | 36 | 0.99 | NS3h confirm=28;SSB FP counter=53*;Cy5 SSB interf=0.95;Cy5 fluor confirm=0.99
CC(NS(=O)(=O)c1cccc([N+](=O)[O-])c1)C1C2CC3CC(C2)CC1C3 (configuration not stated) | 8 | 0.95
O=C(c1cc2nc(-c3ccc([N+](=O)[O-])cc3)cc(C(F)(F)F)n2n1)N1CCCc2ccccc21 | 4 | 1
O=C(Nc1ccc(Nc2ccccc2)cc1)c1cccc2ccccc12 | 9 | 0.91
Cc1ccc(N2C(=O)/C(=C/c3ccc(Cl)cc3)SC2=S)cc1C | 7 | 0.92
Cc1ccc2nc(-c3ccc(NC(=S)NC(=O)c4ccco4)cc3)sc2c1 | -2 | 1
COc1cc(/C=C2\SC(=S)N(CC(C)C)C2=O)ccc1O | 17 | 0.8*
O=C(CC1S/C(=N/N=C\c2ccccc2)NC1=O)Nc1ccc(C(=O)O)cc1 (configuration not stated) | 128* | 1.1 | NS3h confirm=53*;SSB FP counter=101*;Cy5 SSB interf=0.87;Cy5 fluor confirm=0.78*
O=C(Nc1nc2ccc([N+](=O)[O-])cc2s1)c1cc(Cl)cc(Cl)c1 | -19 | 0.86
O=C(NCc1ccccn1)c1ccccc1Oc1ccccc1 | 4 | 1
CN(C)c1ccc(NC(=O)c2ccccc2F)cc1 | 8 | 0.99
COc1cc(C=C2C(=O)NC(=O)NC2=O)cc(I)c1OCc1ccc([N+](=O)[O-])cc1 | 54* | 0.48* | NS3h confirm=16;SSB FP counter=31;Cy5 SSB interf=0.91;Cy5 fluor confirm=0.59*
O=C1ON=C(c2ccccc2)/C1=C\c1ccc(OCc2ccccc2)cc1 | 40 | 1 | NS3h confirm=3;SSB FP counter=9;Cy5 SSB interf=0.96;Cy5 fluor confirm=0.75*
COc1cc(C=C2C(=O)NC(=O)NC2=O)cc(Br)c1OCc1ccc([N+](=O)[O-])cc1 | 73* | 0.73* | NS3h confirm=19;SSB FP counter=44;Cy5 SSB interf=0.85;Cy5 fluor confirm=0.58*
O=c1[nH]c(=S)n(-c2ccccc2F)c(O)c1C=C1C=CC=N1 | 114* | 0.57* | NS3h confirm=48;SSB FP counter=128*;Cy5 SSB interf=0.74*;Cy5 fluor confirm=0.6*
CC1=C/C(=N/N=C2\NC(=O)C(CC(=O)Nc3ccc(C(=O)O)cc3)S2)CC(C)(C)C1 (configuration not stated) | 89* | 1.1 | NS3h confirm=62*;SSB FP counter=95*;Cy5 SSB interf=0.89;Cy5 fluor confirm=0.75*
CCCN1C(=O)c2ccccc2NC1c1ccc(F)cc1 (configuration not stated) | 1 | 0.96
COc1ccc(CC(=O)Nc2ccc(Cl)c(C(F)(F)F)c2)cc1OC | 8 | 1
Cc1oc2cc(Br)c(OC(=O)C(C)(C)C)cc2c1C(=O)OC(C)C | 12 | 0.98
SMILES | NS3h inh CB | Cy5 interf NS3h | others
CN1C(=O)C(=Cc2c(Cl)cccc2Cl)C(=O)N(C)C1=O | 42* | 0.99 | NS3h confirm=31;SSB FP counter=16;Cy5 SSB interf=0.97;Cy5 fluor confirm=0.9
COc1ccc(C(=O)Nc2ccccc2)cc1NC(=O)c1cccc(F)c1 | 23 | 0.99
COc1cc(/C=N\N2C(=O)CSC2=S)ccc1OCCOc1ccc(C(C)(C)C)cc1 | 11 | 1.1
CCN(CC)c1ccc(/C=C2\C(=O)NC(=O)N(Cc3ccccc3)C2=O)c(OC)c1 | 79* | 3* | NS3h confirm=36;SSB FP counter=48;Cy5 SSB interf=2.2*;Cy5 fluor confirm=1.7*
N=C1S/C(=C\c2ccc(-c3cccc(C(=O)O)c3)o2)C(=O)N1c1ccc2c(c1)OCO2 | 71* | 0.81 | NS3h confirm=20;SSB FP counter=107*;Cy5 SSB interf=0.82;Cy5 fluor confirm=0.92
CCCCNC(=O)C(=O)NCCCOC | -1 | 1
CCOC(=O)c1sc(NC(=O)CCCOc2ccc(Cl)cc2Cl)nc1C | 22 | 0.97 | NS3h confirm=2;SSB FP counter=2;Cy5 SSB interf=0.97;Cy5 fluor confirm=0.75*
Cc1ccc(OCc2nnc(NC(=O)c3cccs3)s2)cc1 | 4 | 1.1
Cc1ccc(N2C(=O)C=CC2=O)cc1[N+](=O)[O-] | 75* | 0.96 | NS3h confirm=61*;SSB FP counter=9;Cy5 SSB interf=0.94;Cy5 fluor confirm=0.94
